Inconclusive results are not listed. Where a call stands in place of a potency, no number is given. The source made the active and inactive calls. Calls come from the whole dose curve; as a rule, active = well fitted inhibition curve with a large enough effect; inconclusive = small, poorly fitted or top-dose-only effect; inactive = no such curve, though single readings can be large or run the other way. *1 amine or outer side, *2 acyl side, *3 side chain or, on linkers, in order; H or OH if unused. Where a SMILES comes first, the peptide text is derived from it. [ ]: non-standard residue; d: D form. X7 = O=C([C@@H](CC(O)CCl)O[*:1])[*:2]; aIle = CC[C@@H](C)[C@H](N)C(=O)O; NMeV = CN[C@H](C(=O)O)C(C)C; NMeA = CN[C@@H](C)C(=O)O; βAla = NCCC(=O)O
The compounds below were run on Zika virus NS2B-NS3 protease (linked construct) (assay: Primary screen NINDS Rhodamine qHTS for Zika virus inhibitors (AID 1347160; note: nearly all actives have a fitted effect of over 55% in size)). Conditions: purified NS2B-NS3 protease, Rhodamine110 substrate fluorescence; series mostly up to 57.1 µM.
Source text: Avindra Nath, Ph.D., National Institute of Neurological Disorders and Stroke (NINDS), Bethesda, MD
Radhakrishnan Padmanabhan, Ph.D., Georgetown University (GU), Washington D.C.
Zika Virus causes congenital defects, including microcephaly and is associated with Guillain-Barre syndrome, eningoencephalitis and myelitis in infected adult. […] Using a target-based approach, we hope to establish a screening paradigm to uncover novel, cell-active NS2B-NS3 protease (Zika Virus) specific inhibitors from NCATS' collection of small molecules using qHTS.
Four assay panel was created to identify potential Zika Virus inhibitors. Namely, (1) GU unlinked NS2B-NS3 AMC tagged protease qHTS, (2) GU unlinked NS2B-NS3 Rhodamine tagged protease qHTS, (3) NINDS linked NS2B-NS3 AMC tagged protease qHTS, (4) NINDS linked NS2B-NS3 Rhodamine tagged protease qHTS. Active compounds were re-acquired and re-screened to confirm inhibition. Inhibitors were further screened against various confirmatory and counterscreens in dose response format.
Early Translation Branch (ETB)
National Center for Advancing Translational Sciences (NCATS), Rockville, MD
National Institute of Health (NIH), Bethesda, Maryland
For the linked assay, Nath lab (NINDS) provided the purified linked NS2B-NS3 protease which is consists of hydrophilic domain of NS2B linked to the NS3 protease domain by a flexible (-[…]-) linker. Control compound aprotinin is obtained from Thermo Scientific (#78432; Waltham, Massachusetts). Rhodamine110 substrate ([N-Cbz]-Nle-Lys-Arg-Arg-Rhod110-Arg-Arg-Lys-Nle-[N-Cbz]) was purchased from either Genscript or Bachem.
1536-well Protease (Rhodamine110 Substrate) Assay:
Briefly, 3 microL of enzyme (25 nM final concentration), in assay buffer (10 mM Tris-HCl pH 8.0 with 0.01% Tween 20) were dispensed into a 1,536-well solid-bottom black plate (Greiner Bio One, Monroe, NC). Twenty-three nL of compounds (final concentration range 7.28 nM to 114 microM) or control Aprotinin (final concentration range 3.47 nM to 114 microM) were transferred via Wako Pin-tool (Wako Automation, Richmond, VA). Samples were incubated (room temperature, protected from light) for 15 minutes followed by a 1 microL Rhodamine110 substrate addition (1.5 microM final concentration). Plates were then immediately read on a ViewLux High-throughput CCD imager (PerkinElmer, Waltham, MA) equipped with FITC fluorescence optics (480(20) nm excitation, 540(25) nm emission), then incubated (room temperature, protected from light) for 15 minutes (~15% conversion). The change in fluorescence intensity over the 15-minute reaction period was normalized against no-inhibitor and no-enzyme controls and the resulting percent inhibition data were fitted to a 4-parameter Hill equation. Aprotinin was used as intraplate control.

Row | SMILES | Potency
1 | N#Cc1ccccc1-c1cc(-c2ccccn2)cn(-c2ccccc2)c1=O | inactive
2 | N#Cc1cn([C@@H]2O[C@H](CO)[C@H](O)[C@@H]2O)c2ncnc(N)c12 | inactive
3 | C#CCO[C@H]1CN2CCC1CC2 | inactive
4 | CC(=O)OC[C@]12C[C@H](OC(=O)CC(C)C)C(C)=C[C@H]1O[C@@H]1[C@H](O)[C@@H](O)[C@@]2(C)[C@]12CO2 | inactive
5 | CC1=CC2/C=C(\C)CCC(O)C(O)/C=C/C(=O)OC23C(=O)NC(CC(C)C)C3C1C (stereo not given) | inactive
6 | O=C(N[C@H]1CN2CCC1CC2)c1cc2cccc(Cl)c2s1 | inactive
7 | CC(=O)OC[C@]12C[C@H](O)C(C)=C[C@H]1O[C@@H]1[C@H](O)[C@@H](OC(C)=O)[C@@]2(C)[C@]12CO2 | inactive
8 | CC(=O)O[C@H]1C[C@]2(O)[C@@H]3CC[C@@H]4C[C@@H](O)CC[C@]4(C)[C@H]3CC[C@]2(C)[C@H]1c1ccc(=O)oc1 | inactive
9 | Fc1cc(F)c2c(c1)C1C=CCC1C(c1cccnc1)N2 (stereo not given) | inactive
10 | NCCc1ccccc1 | inactive
11 | CC(O)(c1ccccc1)C(Cc1ccc(Cl)cc1)n1cncn1 (stereo not given) | inactive
12 | CCc1nn(C)c(C(=O)NCc2ccc(Oc3ccc(C)cc3)cc2)c1Cl | inactive
13 | COC(=O)C12C(=O)C(C)(O)C(=O)C1(C)C(C)=CC1C34CCC(OC3=O)C(C)(C)C4CCC12C (stereo not given) | inactive
14 | c1ccc2c3c([nH]c2c1)CNCC3 | inactive
15 | N#CC(O[C@@H]1O[C@H](CO)[C@@H](O)[C@H](O)[C@H]1O)c1ccccc1 (stereo not given in full) | inactive
16 | C[C@]12CC[C@H](OC3OC(CO)C(O)C(O)C3OC3OC(CO)C(O)C(O)C3O)C[C@@H]1CC[C@@H]1C2CC[C@]2(C)[C@@H](C3=CC(=O)OC3)CC[C@]12O (stereo not given in full) | inactive
17 | C=C1[C@@H](C)[C@H]2[C@H](Cc3ccccc3)NC(=O)[C@]23[C@H](OC(C)=O)/C=C/[C@](C)(O)C(=O)[C@@H](C)C/C=C/[C@H]3[C@@H]1O | inactive
18 | CC[C@@H](C)[C@@H]1NC(=O)[C@@H]2CCCN2C(=O)[C@@H](CC(O)CCl)OC(=O)CCNC(=O)[C@H](C)N(C)C(=O)[C@H](C(C)C)N(C)C1=O (stereo not given in full) (cyclo([NMeA][βAla][X7]P[aIle][NMeV])) | inactive
19 | CN1C(=O)[C@@H](Cc2c[nH]c3ccccc23)N=C(c2ccccc2F)c2ccccc21 | inactive
20 | C/C=C(/C)C(=O)O[C@H]1[C@@H]2[C@H](C)C(=O)O[C@@H]2C[C@@H](C)[C@@H]2C=CC(=O)[C@]21C | inactive

Row | SMILES | Potency
21 | COc1cc2c(c(OC)c1OC)-c1ccc(SC)c(=O)cc1[C@@H](NC(C)=O)CC2 | inactive
22 | CCC(C)C1NC(=O)C(C(C)=O)=C1O (stereo not given) | inactive
23 | Cc1ccc2c(c1)[C@H]1CN(C)CC[C@H]1N2C(=O)CSc1nnnn1-c1ccc(Cl)cc1 | inactive
24 | C[N@@+]1(CC2CC2)CC[C@]23c4c5ccc(O)c4O[C@H]2C(=O)CC[C@@]3(O)[C@H]1C5 | inactive
25 | Clc1ccc([C@]23CNC[C@H]2C3)cc1Cl | inactive
26 | O=C1Nc2ccc3ncsc3c2/C1=C/c1cnc[nH]1 | inactive
27 | CC(=O)OC[C@]12C[C@H](O)C(C)=C[C@H]1O[C@@H]1[C@H](O)[C@@H](O)[C@@]2(C)[C@]12CO2 | inactive
28 | CN1CCC2=C(C1)c1ccccc1Cc1ccccc12 | inactive
29 | C[C@]12CC[C@H](O)C[C@H]1CC[C@@H]1[C@@H]2[C@H](O)C(=O)[C@]2(C)[C@@H](c3ccc(=O)oc3)CC[C@]12O | inactive
30 | C=C1[C@@H](C)[C@H]2[C@H](Cc3ccccc3)NC(=O)[C@]23OC(=O)/C=C/C(=O)CCC[C@@H](C)C/C=C/[C@H]3[C@@H]1O | inactive
31 | CO[C@@H]1C[C@H](O[C@H]2CC[C@@]3(C)C(CCC4C3CC[C@]3(C)[C@@H](C5=CC(=O)OC5)[C@@H](OC(C)=O)CC43O)C2)O[C@H](C)[C@@H]1O[C@H]1O[C@H](CO[C@@H]2O[C@H](CO)[C@@H](O)[C@H](O)[C@H]2O)[C@@H](O)[C@H](O)[C@H]1O (stereo not given in full) | inactive
32 | C=CC(C)(C)C12C=C(O)C(=O)N3/C(=C\c4cnc[nH]4)C(=O)NC31N(OC)c1ccccc12 (stereo not given) | inactive
33 | CCC1C2CC3C4N(C)c5ccccc5C45CC(C2C5O)N3C1O (stereo not given) | inactive
34 | COc1ccsc1CNCC[C@@]1(c2ccccn2)CCOC2(CCCC2)C1 | inactive
35 | Cc1ccccc1C1=CCN(C)CC1 | inactive
36 | CC(=O)OC[C@]12C[C@H](OC(=O)CC(C)C)C(C)=C[C@H]1O[C@@H]1[C@H](O)[C@@H](OC(C)=O)[C@@]2(C)[C@@]12CO2 | inactive
37 | C/C=C(\C)C(=O)O[C@@H]1[C@@H](C)[C@]2(O)C3C=C(C)C(=O)[C@@]3(O)CC(CO)=C[C@H]2C2C(C)(C)[C@@]21OC(=O)C(C)CC (stereo not given in full) | inactive
38 | c1ccc([C@@H]2C[C@H]2NC2CCNCC2)cc1 | inactive
39 | OCc1nnc2n1-c1ccc(Cl)cc1C(c1ccccc1Cl)=NC2 | inactive
40 | CN(C(=O)C(c1ccccc1)c1ccccc1)[C@H](CN1CC[C@H](O)C1)c1ccccc1 | inactive

— PubChem BioAssay (NCATS)
